{"source": "PubChem BioAssay AID624255", "about": "(Broad Institute, 2012)", "note": "Where “and” joins values, the source holds several entries; their conditions need not be identical. Identical values can stand only once. In all, about 77,000 compounds went through this assay and about 4,600 (6%) were called active. Another 1% or so got no clear call; they are omitted. The sample holds actives, similar compounds and a random draw of the others, so the mix is not that of the screen. Values without a mark were called inactive.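 Rule for the calls: active = mean inhibition above about 93%, with at least 55% of replicates each passing it (limit read from the data, passing the limit was not always enough); inconclusive = only one of those two conditions holds; inactive = neither condition holds.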"}
{"assay": "T. cruzi intracellular proliferation inhibitors, primary screen, cell-based, beta-gal Tulahuen parasites, NIH3T3 host, luminescence (AID 624255)", "details": "T. cruzi beta-gal in NIH3T3, GalScreen luminescence, 90 h; at 8.34 µM; stronger effect = higher value"}
{"smiles": "O=C(C1CCC1)N1CC[C@H]2[C@H](CO)Nc3ccc(-c4cccc(F)c4)cc3[C@H]21", "inhibition": "92.4%"}
{"smiles": "C[C@H]1CN([C@@H](C)CO)C(=O)c2cc(-c3cccc(F)c3)cnc2O[C@@H]1CN(C)S(C)(=O)=O", "inhibition": "36.8%"}
{"smiles": "CCCC#Cc1ccc([C@@H]2[C@@H](C#N)N(C(=O)C3CCCC3)[C@@H]2CO)cc1", "inhibition": "102% (active)"}
{"smiles": "C[C@@H]1CN([C@@H](C)CO)C(=O)c2cc(NC(=O)Nc3cccc4ccccc34)ccc2O[C@H]1CN(C)Cc1ccc(Oc2ccccc2)cc1", "inhibition": "121% (active)"}
{"smiles": "O=C(C[C@H]1CC[C@@H]2[C@H](COC[C@@H](O)CN2C(=O)Nc2ccc(C(F)(F)F)cc2)O1)NCCc1ccncc1", "inhibition": "57%"}
{"smiles": "COc1ccc(-c2cnc3c(c2)C(=O)N([C@H](C)CO)C[C@@H](C)[C@H](CN(C)Cc2ccccc2)O3)cc1", "inhibition": "19.2% and 75.6%"}
{"smiles": "C[C@@H]1CCCCO[C@@H](CN(C)S(C)(=O)=O)[C@H](C)CN([C@@H](C)CO)C(=O)c2cc(NS(=O)(=O)c3ccc(F)cc3)ccc2O1", "inhibition": "-87.8%"}
{"smiles": "C[C@@H]1CN([C@@H](C)CO)C(=O)c2cc(NC(=O)C3CCCCC3)ccc2O[C@@H](C)CCCCO[C@@H]1CN(C)C(=O)Nc1ccccc1", "inhibition": "3.47%"}
{"smiles": "COCC(=O)Nc1ccc2c(c1)[C@@H]1C[C@H](CC(=O)NCc3ccc(Cl)cc3)O[C@H](CO)[C@@H]1O2", "inhibition": "0.832%"}
{"smiles": "C[C@H](CO)N1C[C@H](C)[C@H](CN(C)Cc2ccncc2)Oc2cc(-c3ccncc3)ccc2S1(=O)=O", "inhibition": "111% (active)"}
{"smiles": "C[C@@H]1CN([C@@H](C)CO)C(=O)CCCn2cc(nn2)CO[C@@H]1CN(C)S(=O)(=O)c1cccc(F)c1", "inhibition": "-8.28%"}
{"smiles": "CCC(=O)NC[C@H]1[C@@H](c2ccc(C3=CCCC3)cc2)[C@@H](CO)N1C(=O)C1CC1", "inhibition": "21.5%"}
{"smiles": "COc1ccc(NC(=O)N(C)C[C@H]2OCCCC[C@H](C)Oc3ccc(NS(C)(=O)=O)cc3C(=O)N([C@H](C)CO)C[C@@H]2C)cc1", "inhibition": "42.5%"}
{"smiles": "C[C@@H]1CN([C@@H](C)CO)C(=O)c2cc(NS(=O)(=O)c3cn(C)cn3)ccc2O[C@@H](C)CCCCO[C@H]1CN(C)S(=O)(=O)c1cn(C)cn1", "inhibition": "-14.8%"}
{"smiles": "COc1cccc(C(=O)Nc2ccc3c(c2)C(=O)N(C)C[C@@H](OC)[C@H](C)CN(C(=O)C2CCOCC2)[C@H](C)CO3)c1", "inhibition": "9.28%"}
{"smiles": "C[C@H]1CN([C@@H](C)CO)C(=O)c2cccc(NS(=O)(=O)c3cn(C)cn3)c2O[C@H]1CN(C)C(=O)Nc1ccc2c(c1)OCO2", "inhibition": "-234%"}
{"smiles": "O=C(C[C@@H]1CC[C@H]2[C@@H](COC[C@H](O)CN2C(=O)Nc2ccc(Cl)cc2)O1)NCC1CC1", "inhibition": "9.76%"}
{"smiles": "COc1ccc(CN(C)C[C@H]2OCCCC[C@@H](C)Oc3ccc(NC(=O)Nc4cccc5ccccc45)cc3C(=O)N([C@H](C)CO)C[C@@H]2C)cc1", "inhibition": "67.6%"}
{"smiles": "Cn1cnc(S(=O)(=O)N2CCCCN3[C@H](CO)[C@@H](c4ccc(-c5ccc(F)cc5)cc4)[C@@H]3C2)c1", "inhibition": "11.8%"}
{"smiles": "CCCNC(=O)[C@@H]1[C@@H](CO)[C@@H]2Cn3c(ccc(/C=C/c4ccccc4)c3=O)[C@H]1N2CCC", "inhibition": "59.6%"}
{"smiles": "CC(=O)N1[C@H](CO)[C@@H](c2ccc(-c3ccc(F)cc3)cc2)[C@H]1CNC(=O)C1CC1", "inhibition": "-36%"}
{"smiles": "CO[C@@H]1CC[C@@H]2CCOc3ccc(C#N)cc3C(=O)N(C)C[C@@H](OC)[C@@H](C)C(=O)N(C)C[C@H]1O2", "inhibition": "26.1%"}
{"smiles": "COc1cccc(NC(=O)C[C@@H]2CC[C@H]3[C@@H](COc4ccc(NC(=O)C5CCOCC5)cc4C(=O)N3C)O2)c1", "inhibition": "24.1%"}
{"smiles": "C[C@@H]1CN([C@H](C)CO)S(=O)(=O)c2ccc(-c3ccccc3)cc2O[C@H]1CN(C)C(=O)C1CCC1", "inhibition": "55%"}
{"smiles": "CC(C)CC#Cc1ccc2c(c1)O[C@H](CN(C)Cc1cccnc1)[C@H](C)CN([C@@H](C)CO)S2(=O)=O", "inhibition": "103% (active)"}
{"smiles": "CCCNC(=O)[C@@H]1[C@@H](CO)[C@@H]2Cn3c(cccc3=O)[C@H]1N2C(=O)Nc1cc(F)ccc1F", "inhibition": "81.1%"}
{"smiles": "COC(=O)C[C@H]1C[C@@H]2c3cc(NC(=O)Nc4ccccc4)ccc3O[C@@H]2[C@@H](CO)O1", "inhibition": "57.1%"}
{"smiles": "Cc1ccc(S(=O)(=O)N(C)C[C@@H]2Oc3c(NC(=O)c4nc5ccccc5s4)cccc3C(=O)N([C@H](C)CO)C[C@@H]2C)cc1", "inhibition": "110% (active)"}
{"smiles": "CS(=O)(=O)N1[C@H](C#N)[C@H](c2ccc(C#CC3CCCC3)cc2)[C@H]1CO", "inhibition": "91.5%"}
{"smiles": "COc1cccc(CNC(=O)c2cc3c(c(-c4cccc(-c5ccc(C#N)cc5)c4)n2)[C@@H](CCO)N([S@](=O)C(C)(C)C)C3)c1", "inhibition": "84.2%"}
{"smiles": "CN1c2ccc(Br)cc2[C@H]2[C@H](CCN2S(=O)(=O)c2ccccc2)[C@@H]1CO", "inhibition": "95.5%"}
{"smiles": "COc1ccc(S(=O)(=O)Nc2ccc3c(c2)CC(=O)N([C@@H](C)CO)C[C@@H](C)[C@H](CN(C)S(=O)(=O)c2ccccc2)O3)cc1", "inhibition": "0.553%"}
{"smiles": "O=C(C1CCC1)N1CCCCN2[C@H](C1)[C@@H](c1ccc(C#CC3CCCC3)cc1)[C@@H]2CO", "inhibition": "86.9%"}
{"smiles": "CC(C)C#Cc1ccc([C@@H]2[C@H]3CN(C(=O)NC(C)C)CCCCN3[C@H]2CO)cc1", "inhibition": "43.5%"}
{"smiles": "C[C@@H]1CN([C@@H](C)CO)C(=O)c2cc(NC(=O)Nc3cccc4ccccc34)ccc2O[C@H]1CN(C)Cc1ccc(Cl)c(Cl)c1", "inhibition": "97.7% (active)"}
{"smiles": "O=C(C[C@@H]1C[C@H]2c3cc(NC(=O)CC4CC4)ccc3O[C@H]2[C@@H](CO)O1)NCc1ccc2c(c1)OCO2", "inhibition": "30.3%"}
{"smiles": "C[C@@H]1CN([C@H](C)CO)S(=O)(=O)c2ccc(-c3ccncc3)cc2O[C@@H]1CN(C)C(=O)Nc1ccc(C(F)(F)F)cc1", "inhibition": "82.6%"}
{"smiles": "O=C(C1CCC1)N1CCCCN2[C@H](CO)[C@H](c3ccc(-c4cccc(F)c4)cc3)[C@@H]2C1", "inhibition": "99.7% (active)"}
{"smiles": "C[C@@H]1CN([C@@H](C)CO)C(=O)c2cc(NS(C)(=O)=O)ccc2O[C@@H](C)CCCCO[C@@H]1CN(C)S(=O)(=O)c1cn(C)cn1", "inhibition": "-54%"}
{"smiles": "CN(C)C(=O)c1ccc(-c2ccc([C@@H]3[C@@H](CO)N4CCCCN(Cc5cncnc5)C[C@@H]34)cc2)cc1", "inhibition": "55.5%"}
{"smiles": "C[C@@H](O)C#Cc1ccc([C@H]2[C@H](CO)N3CCCCN(C(=O)c4ccc(F)cc4)C[C@@H]23)cc1", "inhibition": "-25.9%"}
{"smiles": "COc1cccc(C#Cc2ccc([C@@H]3[C@H](C#N)N[C@H]3CO)cc2)c1", "inhibition": "101% (active)"}
{"smiles": "Cc1ccccc1-c1ccc([C@H]2[C@H]3CN(S(=O)(=O)c4ccc(F)cc4)CCCCN3[C@H]2CO)cc1", "inhibition": "111% (active)"}
{"smiles": "CCCC#Cc1cnc2c(c1)C(=O)N([C@H](C)CO)C[C@H](C)[C@H](CN(C)C(=O)Cc1ccncc1)O2", "inhibition": "-5.16%"}
{"smiles": "COc1ccc(S(=O)(=O)N(C)C[C@@H]2OCCCC[C@H](C)Oc3ccc(NC(=O)NC4CCCCC4)cc3C(=O)N([C@H](C)CO)C[C@H]2C)cc1", "inhibition": "94%"}
{"smiles": "C[C@@H]1CN([C@@H](C)CO)S(=O)(=O)c2ccc(C#Cc3ccc(F)cc3)cc2O[C@H]1CN(C)C(=O)c1ccccn1", "inhibition": "103% (active)"}
{"smiles": "COc1ccccc1NC(=O)N[C@H]1C=C[C@@H](CC(=O)N[C@@H](C)c2ccccc2)O[C@@H]1CO", "inhibition": "3.52%"}
{"smiles": "O=C(C[C@@H]1C[C@@H]2c3cc(NC(=O)CC4CC4)ccc3O[C@@H]2[C@@H](CO)O1)NCCN1CCCCC1", "inhibition": "-43.9%"}
{"smiles": "COc1ccc(NC(=O)N[C@@H]2CC[C@H](CC(=O)NC3CCC3)O[C@H]2CO)cc1", "inhibition": "16%"}
{"smiles": "COCCNC[C@@H]1[C@H](c2ccccc2)[C@H](CO)N1c1nc(C)c(C)s1", "inhibition": "100% (active)"}
{"smiles": "CCNC(=O)Nc1ccc2c(c1)C(=O)N(C)[C@@H]1CC[C@@H](CC(=O)NC3CCCCC3)O[C@H]1CO2", "inhibition": "12.5%"}
{"smiles": "Cc1noc(C)c1S(=O)(=O)Nc1ccc2c(c1)C(=O)N([C@H](C)CO)C[C@@H](C)[C@@H](CN(C)C(=O)C1CCCCC1)OCCCC[C@@H](C)O2", "inhibition": "48.7%"}
{"smiles": "C[C@@H]1CCCCO[C@H](CN(C)S(=O)(=O)c2cccs2)[C@H](C)CN([C@@H](C)CO)C(=O)c2cc(NS(=O)(=O)c3cccs3)ccc2O1", "inhibition": "-8.67%"}
{"smiles": "CCC(=O)N1C[C@H](C)[C@H](OC)CN(C)C(=O)c2ccc(NC(=O)Nc3ccccc3)cc2OC[C@H]1C", "inhibition": "-75.2%"}
{"smiles": "O=C(N[C@H]1C=C[C@@H](CC(=O)N2CCN(c3ccccc3)CC2)O[C@@H]1CO)c1ccncc1", "inhibition": "-7%"}
{"smiles": "COc1ccc(S(=O)(=O)Nc2ccc3c(c2)C(=O)N([C@H](C)CO)C[C@@H](C)[C@H](CN(C)S(=O)(=O)c2ccc(Cl)cc2)OCCCC[C@@H](C)O3)cc1", "inhibition": "87%"}
{"smiles": "C[C@@H]1CN([C@H](C)CO)S(=O)(=O)c2ccc(-c3cccc(F)c3)cc2O[C@H]1CN(C)S(=O)(=O)c1ccc(F)cc1", "inhibition": "118% (active)"}
{"smiles": "C[C@@H]1CN([C@@H](C)CO)S(=O)(=O)c2ccc(C#Cc3cccc(F)c3)cc2O[C@H]1CN(C)S(=O)(=O)c1cn(C)cn1", "inhibition": "61.3% and -15.4%"}
{"smiles": "C[C@@H]1CN([C@@H](C)CO)S(=O)(=O)c2ccc(C3=CCCC3)cc2O[C@@H]1CN(C)Cc1ccncc1", "inhibition": "69.1%"}
{"smiles": "O=C(Cc1ccccn1)NCC[C@H]1CC[C@H](NS(=O)(=O)c2ccccc2)[C@@H](CO)O1", "inhibition": "44.9%"}
{"smiles": "O=C(c1ccccc1F)N1C[C@H]2[C@@H](c3ccccc31)[C@@H](CO)N2C(=O)c1ccc(F)cc1", "inhibition": "103% (active)"}
{"smiles": "C[C@@H]1CN([C@@H](C)CO)S(=O)(=O)c2ccc(C#CCN(C)C)cc2O[C@@H]1CN(C)CC1CC1", "inhibition": "-40.3%"}
{"smiles": "COc1ccccc1S(=O)(=O)N[C@@H]1CC[C@H](CC(=O)N2CCOCC2)O[C@@H]1CO", "inhibition": "16.9%"}
